Source: the supplement of paper PMC9262897, “Low-cost anti-mycobacterial drug discovery using engineered E. coli” (Nature Communications, 2022)
Counter-ions that a name gives are not always drawn. ± gives the standard deviation of the averaged measurements.

Legend:
Assay in all cases: growth (OD600 after 10 h); higher = more growth (less inhibition)
[1] = system: E. coli TESEC Alr+ wild-type control; details: compound 0.1 mM; raw OD600 reference: median of DMSO wells 0.241, cell-free background 0.041
Experimental: (§1)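 TESEC Mtb Alr E. coli, or the Alr+ wild-type control, in 384-well plates with Prestwick library compounds at 0.1 mM and 1% DMSO, across arabinose induction levels of 1E3 to 1E7 nM. Growth is read as OD600 after 10 h at 37 °C in triplicate biological replicates.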

[2] = system: E. coli TESEC Mtb Alr; details: compound 0.1 mM
Experimental: as §1

[3] = system: E. coli TESEC Mtb Asd; details: compound 0.1 mM
Experimental: (§2)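 TESEC E. coli strains in which the native enzyme is deleted and replaced by arabinose-inducible Mtb Asd, DapB, CysH or TrpD, each grown in its selective medium. Strains were screened against the Prestwick library at 0.1 mM and 1% DMSO in 384-well format at low and high arabinose induction. Growth is read as OD600 after 10 h in triplicate.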

[4] = system: E. coli TESEC Mtb DapB; details: compound 0.1 mM
Experimental: as §2

[5] = system: E. coli TESEC Mtb Alr; details: compound 0.1 mM; remark: listed apart in the source
Experimental: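 TESEC Mtb Alr E. coli (ΔaraC ΔtolC ΔentC Δalr ΔdadX, arabinose-inducible Mtb Alr) or the Alr+ wild-type control strain, grown in defined M9-fructose medium without D-alanine in 96-well plates with Prestwick library compounds at 0.1 mM and 1% DMSO. Low Alr induction is 0.1 µM arabinose and high induction is 10 mM arabinose.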

[6] = arabinose 1000 nM, raw OD600 reference: median of DMSO wells 0.294, cell-free background 0.041
[7] = arabinose 10000 nM, raw OD600 reference: median of DMSO wells 0.264, cell-free background 0.041
[8] = arabinose 100000 nM, raw OD600 reference: median of DMSO wells 0.201, cell-free background 0.041
[9] = arabinose 1000000 nM, raw OD600 reference: median of DMSO wells 0.193, cell-free background 0.041
[10] = arabinose 10000000 nM, raw OD600 reference: median of DMSO wells 0.146, cell-free background 0.041
[11] = arabinose induction (level): High, raw OD600 reference: median of DMSO wells 0.331, cell-free background 0.041
[12] = arabinose induction (level): Low, raw OD600 reference: median of DMSO wells 0.417, cell-free background 0.041
[13] = arabinose induction (level): High, raw OD600 reference: median of DMSO wells […], cell-free background 0.041
[14] = arabinose induction (level): Low, raw OD600 reference: median of DMSO wells 0.227, cell-free background 0.041
[15] = arabinose 100 nM, raw OD600 reference: median of DMSO wells 0.413, cell-free background 0.052
[16] = arabinose 10000000 nM, raw OD600 reference: median of DMSO wells […], cell-free background 0.052

Structure (SMILES) | growth [1] | growth [2, 6] | growth [2, 7] | growth [2, 8] | growth [2, 9] | growth [2, 10] | growth [3, 11] | growth [3, 12] | growth [4, 13] | growth [4, 14] | growth [5, 15] | growth [5, 16]
CCOc1ccc(NC(C)=O)cc1 [Phenacetin] | 0.243 ± 0.0043 | 0.2912 ± 0.0014 | 0.27 ± 0.0042 | 0.231 ± 0.028 | 0.1828 ± 0.0017 | 0.152 ± 0.0045 | 0.345 ± 0.083 | 0.413 ± 0.084 | 0.208 ± 0.019 | 0.224 ± 0.012 | 0.411 ± 0.011 | 0.329 ± 0.019
CC1(C)O[C@@H]2C[C@H]3[C@@H]4C[C@H](F)C5=CC(=O)C=C[C@]5(C)[C@@]4(F)[C@@H](O)C[C@]3(C)[C@]2(C(=O)CO)O1 [Fluocinolone acetonide] | 0.174 ± 0.0075 | 0.262 ± 0.01 | 0.263 ± 0.0058 | 0.153 ± 0.0083 | 0.146 ± 0.0019 | 0.144 ± 0.0033 | 0.198 ± 0.02 | 0.401 ± 0.017 | 0.188 ± 0.019 | 0.239 ± 0.039 | 0.409 ± 0.0053 | 0.274 ± 0.0057
NC(=O)N/N=C/c1ccc([N+](=O)[O-])o1 [Nitrofural] | 0.044 ± 0.00072 | 0.0426 ± 0.00078 | 0.04193 ± 0.00015 | 0.044 ± 0.0018 | 0.042 ± 0.00045 | 0.0427 ± 0.00084 | 0.0898 ± 0.0054 | 0.0756 ± 0.0054 | 0.11 ± 0.0086 | 0.145 ± 0.016 | 0.0532 ± 0.0056 | 0.0522 ± 0.00076
C=CCc1ccccc1OCC(O)CNC(C)C (stereo unspecified) [Alprenolol hydrochloride] | 0.217 ± 0.0068 | 0.267 ± 0.013 | 0.259 ± 0.013 | 0.199 ± 0.023 | 0.156 ± 0.0022 | 0.145 ± 0.0043 | 0.322 ± 0.074 | 0.419 ± 0.027 | 0.183 ± 0.011 | 0.284 ± 0.059 | 0.405 ± 0.013 | 0.363 ± 0.013
c1ccc(CN(CC2=NCCN2)c2ccccc2)cc1 [Antazoline hydrochloride] | 0.2355 ± 0.0022 | 0.279 ± 0.02 | 0.254 ± 0.0091 | 0.194 ± 0.021 | 0.167 ± 0.0018 | 0.14 ± 0.0039 | 0.355 ± 0.017 | 0.441 ± 0.017 | 0.185 ± 0.01 | 0.225 ± 0.043 | 0.412 ± 0.0059 | 0.364 ± 0.015
NS(=O)(=O)c1cc(Cl)c(Cl)c(S(N)(=O)=O)c1 [Dichlorphenamide] | 0.25 ± 0.0031 | 0.298 ± 0.012 | 0.2704 ± 0.0016 | 0.211 ± 0.027 | 0.186 ± 0.011 | 0.131 ± 0.0026 | 0.312 ± 0.027 | 0.456 ± 0.038 | 0.213 ± 0.007 | 0.256 ± 0.026 | 0.402 ± 0.017 | 0.399 ± 0.032
CO[C@H]1/C=C/O[C@@]2(C)Oc3c(C)c(O)c4c(O)c(c5c(nc6cc(C)ccn65)c4c3C2=O)NC(=O)/C(C)=C\C=C\[C@H](C)[C@H](O)[C@@H](C)[C@@H](O)[C@@H](C)[C@H](OC(C)=O)[C@@H]1C [Rifaximin] | 0.044 ± 0.0038 | 0.0438 ± 0.0029 | 0.0409 ± 0.0005 | 0.0411 ± 0.00017 | 0.0418 ± 0.0021 | 0.0439 ± 0.0024 | 0.0569 ± 0.001 | 0.054 ± 0.0016 | 0.103 ± 0.089 | 0.0515 ± 0.0028 | 0.05527 ± 0.00047 | 0.0526 ± 0.00044
C[C@H](N[C@@H](CCc1ccccc1)C(=O)O)C(=O)N1CCC[C@H]1C(=O)O [Enalaprilat dihydrate] | 0.228 ± 0.0039 | 0.2913 ± 0.0017 | 0.285 ± 0.011 | 0.198 ± 0.019 | 0.208 ± 0.01 | 0.1379 ± 0.0012 | 0.259 ± 0.063 | 0.31 ± 0.094 | 0.21 ± 0.013 | 0.216 ± 0.022 | 0.411 ± 0.011 | 0.308 ± 0.022
CC(=O)NC[C@H]1CN(c2ccc(N3CCOCC3)c(F)c2)C(=O)O1 [Linezolid] | 0.047 ± 0.0002 | 0.0465 ± 0.0021 | 0.0406 ± 0.00046 | 0.0473 ± 0.0018 | 0.0402 ± 0.00055 | 0.0474 ± 0.0016 | 0.072 ± 0.0052 | 0.0786 ± 0.0075 | 0.0899 ± 0.0032 | 0.0871 ± 0.0054 | 0.135 ± 0.055 | 0.0531 ± 0.0013
CN1CCCN=C1/C=C/c1cccc(O)c1 [Oxantel pamoate] | 0.216 ± 0.016 | 0.303 ± 0.013 | 0.236 ± 0.0088 | 0.226 ± 0.039 | 0.141 ± 0.0019 | 0.189 ± 0.0049 | 0.282 ± 0.051 | 0.258 ± 0.009 | 0.1953 ± 0.0019 | 0.218 ± 0.019 | 0.405 ± 0.011 | 0.326 ± 0.013
COc1ccc2c(c1)N(C[C@H](C)CN(C)C)c1ccccc1S2 [Methotrimeprazine maleat salt] | 0.187 ± 0.0042 | 0.25 ± 0.015 | 0.274 ± 0.015 | 0.2 ± 0.0049 | 0.139 ± 0.0095 | 0.179 ± 0.002 | 0.131 ± 0.0046 | 0.2312 ± 0.0023 | 0.1934 ± 0.0013 | 0.211 ± 0.012 | 0.402 ± 0.0072 | 0.282 ± 0.02
O=c1[nH]cc(F)c(=O)[nH]1 [5-fluorouracil] | 0.122 ± 0.0069 | 0.155 ± 0.012 | 0.148 ± 0.0051 | 0.0825 ± 0.0014 | 0.0827 ± 0.0053 | 0.08963 ± 0.00055 | 0.193 ± 0.013 | 0.238 ± 0.015 | 0.151 ± 0.011 | 0.142 ± 0.013 | 0.359 ± 0.041 | 0.134 ± 0.013
CC(C)NC[C@H](O)COc1ccc(CC(N)=O)cc1 [(S)-(-)-Atenolol] | 0.244 ± 0.0056 | 0.288 ± 0.016 | 0.2708 ± 0.0025 | 0.214 ± 0.04 | 0.184 ± 0.0026 | 0.1491 ± 0.0014 | 0.287 ± 0.095 | 0.343 ± 0.051 | 0.193 ± 0.037 | 0.222 ± 0.03 | 0.413 ± 0.01 | 0.341 ± 0.022
